Growth inhibition data for 40 molecules are collected here from PubChem BioAssay (NCI).

Structures are written as SMILES. This is part of a sample that, as a whole, favours compounds with a hit. Of some 79,000 tested, about 15% had one in any assay. Values without a mark were called inactive. Calls of active or inactive are those of the source. No stated cut-off is given here; in the data, active means growth inhibition above about 70%; inactive means the rest.

Test [1] is described as follows: NCI Yeast Anticancer Drug Screen. Data for the rad50 strain (AID 155).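 Further: 0% = growth of vehicle-only cultures of the same strain.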 As to conditions: S. cerevisiae rad50 strain growth inhibition; at 50.0 µM; hits give high values. A digest of the protocol:
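Inhibition values express reduced yeast growth in compound-treated cultures relative to vehicle-treated controls.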

Test [2] is described as follows: NCI Yeast Anticancer Drug Screen. Data for the mec2-1 strain (AID 157). As to conditions: S. cerevisiae mec2-1 strain, at 50.0 µM, hits give high values. The procedure, abridged:
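Cells of the genetically defined mec2-1 yeast strain are incubated with test compound. Inhibition of growth is calculated against vehicle-treated controls.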

Test [3] in a line: NCI Yeast Anticancer Drug Screen. Data for the sgs1 mgt1 strain (AID 161).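 Further: 0% = growth of cultures given vehicle only.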 To be noted: S. cerevisiae sgs1 mgt1 strain, at 50.0 µM, hits give high values. The procedure, abridged:
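Read-out: growth inhibition vs vehicle controls. Cells: mutant yeast strain deficient in DNA damage repair.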

The nature of test [4]: NCI Yeast Anticancer Drug Screen. Data for the cln2 rad14 strain (AID 165).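 Further: 0% = growth equal to vehicle treated cultures.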 To be noted: S. cerevisiae cln2 rad14 strain, at 50.0 µM, hits give high values. The procedure, abridged:
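The screen exposed genetically defined yeast (cln2 rad14) to test compounds and scored growth inhibition relative to vehicle-treated controls.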

A short description of test [5]: NCI Yeast Anticancer Drug Screen. Data for the bub3 strain (AID 167). As to conditions: S. cerevisiae bub3 mutant strain, at 50.0 µM, hits give high values. The procedure, abridged:
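Steps: expose the mutant yeast strain to compound; grow alongside vehicle-treated cultures; measure growth; express inhibition against the vehicle cultures.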

Test [6] can be described thus: NCI Yeast Anticancer Drug Screen. Data for the mlh1 rad18 strain (AID 175). As to conditions: S. cerevisiae mlh1 rad18 strain growth inhibition; at 50.0 µM; hits give high values. The procedure, abridged:
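Compound-treated yeast growth, normalised to vehicle controls. Strain bears defined DNA repair mutations.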

For the molecule `Cc1ccc2nc(Nc3nc(C)cc(C)n3)[nH]c2c1`, the growth inhibition was -36.9% in test [1]; -31.6% in test [2]; -21.9% in test [3]; -0.3% in test [4]; -17.8% in test [5]; -11.9% in test [6].
For `Cc1cc(C)c(C(=O)c2ccccc2C(=O)c2ccccc2)c(C)c1`, the growth inhibition in test [1] is 20.5%; in test [2], -5.55%; in test [3] it was 17.2%; in test [4] it was 20.2%; in test [5], 20.6%; in test [6] it was 11.5%.
For `CC(=O)[CH-]C(=O)c1ccccc1.CC(=O)[CH-]C(=O)c1ccccc1.CC12CC3(C)CC(C)(C1)CC([O-])(C2)C3.CC[O-].[Ti+4]`, the growth inhibition in test [1] was 15.1%; in test [2], 21.8%; in test [3], 28.6%; in test [4], 23.8%; in test [5] it was 8.55%; in test [6] it was 18%.
As to `CS(=O)(=O)c1nc2ncnc(N)c2[nH]1`, the growth inhibition in test [1] is -6.2%; in test [2], -18.1%; in test [3], -6.3%; in test [4], -22.4%; in test [5] it was -27.1%; in test [6], -4.75%.
Turning to `CCC(=O)C(C)C(=O)C(=O)NCCNC(=O)C(=O)C(C)C(=O)CC` (stereo not given), the growth inhibition is 19.9% in test [1]; -1.3% in test [2]; 2.75% in test [3]; -16.6% in test [4]; -8.5% in test [5]; -25.6% in test [6].
In the case of `COC(=O)CCc1onc(Br)c1CCl`, the growth inhibition in test [1] is 17.8%; in test [2], 9.05%; in test [3], -7.55%; in test [4] it was 0.35%; in test [5], 9.95%; in test [6], 9.5%.
Regarding `CCOC(=O)Oc1ccc2[nH]c3c(C)cc(N)c(C)c3c2c1`, the growth inhibition in test [1] is 2.35%; in test [2], -33.2%; in test [3], -30.5%; in test [4] it was -7.8%; in test [5], -22.2%; in test [6] it was -11.1%.
For `COC(=O)C1CC(=O)N(CCCl)C1` (stereo not given), the growth inhibition in test [1] is -5.65%; in test [2], 5.6%; in test [3] it was -23.9%; in test [4], -18.1%; in test [5] it was 11.7%; in test [6], -10.8%.
Take `O=C1CCCCC1CN1CCCC1` (stereo not given): the growth inhibition was -10.4% in test [1]; -12% in test [2]; -33.6% in test [3]; 21.4% in test [4]; -42.5% in test [5]; -22.6% in test [6].
Take `O=C(Nc1ccccc1Cl)c1ccc(F)cc1`: the growth inhibition was -2.25% in test [1]; -12.2% in test [2]; 15% in test [3]; 7.4% in test [4]; -21.4% in test [5]; -3.85% in test [6].
On to `CCCC(C(O)CC)[N+](=O)[O-]` (stereo not given), for which the growth inhibition in test [1] was 8.65%; in test [2] it was -16.1%; in test [3], 11.7%; in test [4] it was 5.35%; in test [5], -6.25%; in test [6], 21.6%.
Regarding `CN(/C=C1\CCCCC1=O)c1ccccc1`, the growth inhibition in test [1] is -4.35%; in test [2], -17.2%; in test [3] it was -35.4%; in test [4] it was -14.4%; in test [5] it was -22.2%; in test [6], -7%.
For `C=CCNC=O`, the growth inhibition in test [1] was 2.55%; in test [2], 3.6%; in test [3], -6.4%; in test [4] it was -5.05%; in test [5], 14.4%; in test [6] it was -18.1%.
For the molecule `CC(=O)OC1CCC2(C)C(=CC=C3C4CCC(=O)NC4(C)CCC32)C1` (stereo not given), the growth inhibition is 19.5% in test [1]; 0.25% in test [2]; 21.4% in test [3]; 11.1% in test [4]; -3.6% in test [5]; 2.35% in test [6].
Take `O=C1CC2COc3ccc(OCCN4CCCC4)cc3C2=NN1c1ccccc1` (stereo not given): the growth inhibition was -4.75% in test [1]; 16.9% in test [2]; -22.7% in test [3]; -18.9% in test [4]; 2.15% in test [5]; 1.1% in test [6].
Turning to `COc1ccc(C(CC(=O)c2ccccc2)SCCN2CCOCC2)cc1` (stereo not given), the growth inhibition was 4.25% in test [1]; 0.85% in test [2]; 5.2% in test [3]; -43.6% in test [4]; 53.5% in test [5]; 3.6% in test [6].
For the molecule `Nc1nc(N)c(-c2ccccc2)c(CCC(=O)Nc2ccc(Cl)cc2)n1`, the growth inhibition is -34.8% in test [1]; 3.95% in test [2]; -3.35% in test [3]; -27.9% in test [4]; -21.5% in test [5]; 7.8% in test [6].
Turning to `Nc1cc2c3c(cccc3c1Br)C(=O)NC2=O`, the growth inhibition is 85.2% (active) in test [1]; 14.6% in test [2]; 35.5% in test [3]; 12.1% in test [4]; 15.3% in test [5]; 15.8% in test [6].
In the case of `CCCC(O)C(C)[N+](=O)[O-]` (stereo not given), the growth inhibition was 7.25% in test [1]; 4.5% in test [2]; -0.65% in test [3]; 4.75% in test [4]; 4.2% in test [5]; 0.6% in test [6].
`O=C(Nc1ccc(Br)cc1)Oc1ccc(Cl)cc1C(=O)c1ccccc1`: the growth inhibition is 38% in test [1]; 8.5% in test [2]; 19.1% in test [3]; 29.5% in test [4]; 41.8% in test [5]; 20.5% in test [6].
With `Cc1ccc(NC(=O)CC/C(CC(=O)C(C)(C)C)=N/NC(=O)C(N)=O)cc1C`, the growth inhibition in test [1] is -2.75%; in test [2] it was -9.95%; in test [3], 10.5%; in test [4], 10.6%; in test [5], 8.55%; in test [6], 5.1%.
As to `CCOC(=O)c1oc2cc(O)cc(O)c2c(=O)c1-c1ccc(OC)cc1`, the growth inhibition in test [1] is 7.8%; in test [2], -30.4%; in test [3], 11.6%; in test [4], 11.1%; in test [5], 3.1%; in test [6], 0.35%.
As to `Cc1cc(C)c2ccc(=O)[nH]c2n1`, the growth inhibition in test [1] was -2.8%; in test [2], -9%; in test [3] it was 2.6%; in test [4] it was -3.05%; in test [5], 8.75%; in test [6] it was 8.2%.
Regarding `CCO/C=C1/N=C(c2cccc3ccccc23)OC1=O`, the growth inhibition is 3.15% in test [1]; -1.5% in test [2]; 5.7% in test [3]; -64.2% in test [4]; -1.85% in test [5]; 5.55% in test [6].
On to `CC1(C)SC2C(C(=O)O)N=C(Cc3ccccc3)N2C1C(=O)O` (stereo not given), for which the growth inhibition in test [1] is 3.2%; in test [2] it was -17.9%; in test [3] it was -23.4%; in test [4] it was 1.45%; in test [5], -34%; in test [6], -7.05%.
For `N/N=C1\C(=O)N(C2CCCCC2)C(=O)C1C(=O)NC1CCCCC1` (stereo not given), the growth inhibition in test [1] is -10.9%; in test [2] it was -1.2%; in test [3], -15%; in test [4], -10.8%; in test [5], -20.4%; in test [6], -32.2%.
As for `CCCCS(=O)CC(CO)NC(=O)/C=C/c1c(C)[nH]c(=O)[nH]c1=O` (stereo not given), the growth inhibition is 12.9% in test [1]; 22.8% in test [2]; 12.8% in test [3]; 22.1% in test [4]; -3.25% in test [5]; 33.9% in test [6].
For `O=C1/C(=C/c2ccc(O)c(O)c2)CC/C1=C\c1ccc(O)c(O)c1`, the growth inhibition in test [1] was -18.9%; in test [2], -23.9%; in test [3], -21%; in test [4] it was 10.9%; in test [5] it was -16.1%; in test [6], -22.6%.
In the case of `c1ccc(COc2ccc(CC3SCCCS3)cc2)cc1`, the growth inhibition is -30.5% in test [1]; -35.8% in test [2]; -10.4% in test [3]; 24.9% in test [4]; 16.6% in test [5]; -7.5% in test [6].
Turning to `O=c1oc2c(c(N(c3ccccc3)c3ccccc3)c1Cl)CCc1nc(-c3ccccc3)sc1-2`, the growth inhibition in test [1] is 3%; in test [2], -1.25%; in test [3] it was -7.6%; in test [4], 10.8%; in test [5], -1.55%; in test [6] it was -14.9%.
`NC(=O)CN(CC(N)=O)CC(N)=O`: the growth inhibition was -0.7% in test [1]; -11.7% in test [2]; 1.75% in test [3]; -2.85% in test [4]; -3.65% in test [5]; -7.9% in test [6].
With `CCN(CC)c1ccc(Br)cc1`, the growth inhibition was 32.9% in test [1]; 4% in test [2]; 4.55% in test [3]; -2.5% in test [4]; 14.2% in test [5]; 33.9% in test [6].
As to `Cc1cc(N=Nc2ccc(C(=O)O)cc2)c(N)cc1N`, the growth inhibition was -34.5% in test [1]; -5.55% in test [2]; -7.1% in test [3]; -21.4% in test [4]; 9.7% in test [5]; -7.5% in test [6].
Regarding `O=c1[nH]c2cc(Cl)ccc2nc1/C(=N\O)C(O)c1ccc(Cl)cc1Cl` (stereo not given), the growth inhibition in test [1] was -9.9%; in test [2], -24.4%; in test [3] it was -0.35%; in test [4], 20.6%; in test [5] it was -5.6%; in test [6] it was -13.2%.
Take `CCCCCCCC/C=C\CCCCCCCC(=O)O`: the growth inhibition is 10.1% in test [1]; -23.1% in test [2]; -2.2% in test [3]; -22.9% in test [4]; -27.1% in test [5]; -15.7% in test [6].
In the case of `O=[N+]([O-])c1ccc(CC(Cl)c2ccccn2)cc1` (stereo not given), the growth inhibition in test [1] was 18.9%; in test [2] it was 9.85%; in test [3], 19.1%; in test [4], -11.4%; in test [5], 22.2%; in test [6] it was 42.2%.
With `O=C(OCCCCNC1CCCCC1)c1ccc([N+](=O)[O-])cc1`, the growth inhibition in test [1] is 9.65%; in test [2], 3%; in test [3] it was -7.05%; in test [4], -7.3%; in test [5], -13.6%; in test [6] it was 5.25%.
With `O=C1N=C(C=c2ccc(=Cc3[nH]c(=O)n(CN4CCCCC4)c3O)cc2)C(=O)N1CN1CCCCC1`, the growth inhibition in test [1] is 1.2%; in test [2], -6.2%; in test [3] it was 3.65%; in test [4], 26.4%; in test [5], -10.3%; in test [6], -7.1%.
With `Clc1ccc(Nc2nc3ccccc3nc2-c2cccs2)cc1Cl`, the growth inhibition is -13.4% in test [1]; 4.55% in test [2]; 1.2% in test [3]; -7.5% in test [4]; -3.05% in test [5]; -2.1% in test [6].
Take `N=c1ccc2ccccc2n1O`: the growth inhibition in test [1] was 10.6%; in test [2] it was -3.85%; in test [3], -4.2%; in test [4], -49.1%; in test [5], 7.2%; in test [6], -7.9%.
